Measurements reported in PubChem BioAssay (Tox21).
Results filed as inconclusive are left out. Calls of active or inactive are those of the source. Unless noted, calls come from the whole dose curve; as a rule, active = well fitted curve in the direction sought with a large enough effect in the repeat runs; inconclusive = weak or mixed curves; inactive = no such curve, though single readings can be large; an effect the other way counts as inactive or inconclusive.

Experiments:
[1] = target: Thyrotropin receptor (Homo sapiens) (UniProt P16473); test: qHTS assay to identify small molecule agonists of the thyroid stimulating hormone receptor (TSHR) signaling pathway (AID 1224843; calls by dose curve; note: nearly all actives have a fitted effect of over 45% in size)
Method in brief: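 TSHR-expressing HEK293 cells (800 per well) were exposed to compounds for 30 min at room temperature. cAMP was then detected by HTRF competition with cAMP-d2 and anti-cAMP cryptate, read after 1 h at room temperature. Fifteen concentrations, triplicate.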

[2] = qHTS assay to identify small molecule agonists of the hypoxia (HIF-1) signaling pathway - cell viability counter screen (AID 1224844; calls by dose curve; note: nearly all actives have a fitted effect of over 50% in size)
Method in brief: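 ME-180 HRE-bla cells, 2,000/well, 0.5% dialyzed FBS; 5 hr settle, 17 hr compound at 37C/5% CO2; CCF4-AM reporter read first, then CellTiter-Glo luminescence after 30 min RT.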

[3] = qHTS assay to identify small molecule agonists of H2AX (AID 1224845; active = well fitted activation curve with a large enough effect in the signal ratio in the repeat runs, not every such curve was filed as active; the % refers to the signal ratio)
Method in brief: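 Wild-type CHO-K1 cells plated overnight, then exposed 3 hr at 37C to compounds at 15 concentrations (0.76% DMSO). Lysed, then HTRF anti-pH2AX(S139)-cryptate/anti-H2AX-d2 detection after 24 hr at room temperature; emissions 665 and 620 nm.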

[4] = qHTS assay to identify small molecule agonists of the hypoxia (HIF-1) signaling pathway (AID 1224846; active = well fitted activation curve with a large enough effect in the signal ratio in the repeat runs, not every such curve was filed as active; the % refers to the signal ratio)
Method in brief: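 Cell line: CellSensor HRE-bla ME-180; 2,000 cells/well; 0.5% dialyzed FBS; 5 h preincubation; DMSO compound pin transfer; 17 h, 37C, 5% CO2; CCF4-AM added; bla FRET signal scored for activation.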

[5] = qHTS assay to identify small molecule agonists of H2AX - cell viability counter screen (AID 1224847; calls by dose curve; note: top concentration of the series differs between compounds; nearly all actives have a fitted effect of over 30% in size)
Method in brief: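 Wild-type CHO-K1 cells (10% FBS medium) were plated overnight at 37C, exposed to compounds at 15 concentrations for 3 hr at 37C (0.76% DMSO final), and viability was read as CellTiter-Glo luminescence after 30 min at room temperature.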

[6] = qHTS assay to identify small molecule antagonists of the estrogen related receptor (ERR) signaling pathway from Tox21 library (AID 1224848); note: nearly all actives have a fitted effect of over 50% in size; note: potency is the fitted concentration of half-maximal effect
Method in brief: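 Cells: ERR line, 2,000/well; 6 h preincubation 37 C/5% CO2. Cpd in DMSO via pin tool; 18 h, 37 C. ONE-Glo, 30 min RT, luminescence.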

[7] = qHTS assay to identify small molecule agonists of the estrogen related receptor (ERR) signaling pathway from Tox21 library (AID 1224849; calls by dose curve; note: nearly all actives have a fitted effect of over 15% in size); conditions: ERR reporter cell line, ONE-Glo luciferase, 18 h; at 92.4 µM (top of the series) unless noted
Method in brief: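 ERR cells, 6 h pre-incubation 37 C/5% CO2; cpd in DMSO pinned; 18 h 37 C; ONE-Glo added, 30 min RT; luminescence read. Agonist mode, qHTS.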

[8] = qHTS RealTime-Glo MT Cell Viability Assay in HepG2 cells - 24 hour (AID 1224867); note: nearly all actives have a fitted effect of over 50% in size
Method in brief: (§1)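 Cell number in HepG2 cultures estimated from NanoLuc luminescence generated by metabolic reduction of a prosubstrate by living cells. The homogeneous, nonlytic format allowed repeated reads at 0, 8, 16, 24, 32 and 40 h of compound exposure.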

[9] = qHTS RealTime-Glo MT Cell Viability Assay in HEK293 cells - 32 hour (AID 1224868); note: nearly all actives have a fitted effect of over 50% in size; note: potency is the fitted concentration of half-maximal effect
Method in brief: (§2)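 Homogeneous bioluminescent viability format in HEK293 cells (600 cells/well). Following 5 h at 37 C/5% CO2, 23 nL compound was pintooled; the signal was measured repeatedly during 40 h incubation.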

[10] = A CellTox Green Cytotoxicity Assay to monitor cytotoxicity in HEK293 cells - 0 hour (AID 1224869); note: nearly all actives have a fitted effect of over 50% in size
Method in brief: (§3)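 Nonlytic real-time cytotoxicity: HEK293 + CellTox Green reagent plated, 5 h preincubation, pintool compound addition (23 nL in DMSO), 37 C for 40 h, fluorescence measured at successive time points.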

[11] = A CellTox Green Cytotoxicity Assay to monitor cytotoxicity in HEK293 cells - 40 hour (AID 1224871); note: nearly all actives have a fitted effect of over 45% in size
Method in brief: as §3

[12] = qHTS RealTime-Glo MT Cell Viability Assay in HEK293 cells - 16 hour (AID 1224872)
Method in brief: as §2

[13] = qHTS RealTime-Glo MT Cell Viability Assay in HepG2 cells - 8 hour (AID 1224873); note: nearly all actives have a fitted effect of over 55% in size
Method in brief: (§4)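 HepG2 cells mixed with RealTime-Glo MT reagents (NanoLuc plus cell-permeant prosubstrate) were seeded at 600 cells/well, incubated 5 h at 37 C/5% CO2, then pinned with compounds in DMSO; nonlytic luminescence tracked viability during 40 h treatment.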

[14] = qHTS RealTime-Glo MT Cell Viability Assay in HEK293 cells - 40 hour (AID 1224874); conditions: RealTime-Glo luminescence; max response: active compounds read low; note: nearly all actives have a fitted effect of over 50% in size; note: potency is the fitted concentration of half-maximal effect
Method in brief: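 Cells were seeded together with NanoLuc luciferase and a prosubstrate that viable cells reduce to a luciferase substrate. After a 5 h incubation at 37 C/5% CO2, compounds were added and luminescence was measured repeatedly during 40 h of treatment.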

[15] = A CellTox Green Cytotoxicity Assay to monitor cytotoxicity in HEK293 cells - 24 hour (AID 1224875); note: nearly all actives have a fitted effect of over 45% in size
Method in brief: as §3

[16] = A CellTox Green Cytotoxicity Assay to monitor cytotoxicity in HepG2 cells - 16 hour (AID 1224876); note: nearly all actives have a fitted effect of over 45% in size
Method in brief: (§5)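 Read-out is fluorescence of a cyanine dye excluded from live cells that stains DNA of dead HepG2 cells, with signal proportional to cytotoxicity. Plates were read at 0, 8, 16, 24, 32 and 40 h after compound addition.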

[17] = qHTS RealTime-Glo MT Cell Viability Assay in HepG2 cells - 32 hour (AID 1224877); note: nearly all actives have a fitted effect of over 55% in size
Method in brief: as §1

[18] = A CellTox Green Cytotoxicity Assay to monitor cytotoxicity in HepG2 cells - 40 hour (AID 1224879); note: nearly all actives have a fitted effect of over 40% in size
Method in brief: as §5

[19] = A CellTox Green Cytotoxicity Assay to monitor cytotoxicity in HepG2 cells - 24 hour (AID 1224878); note: nearly all actives have a fitted effect of over 45% in size
Method in brief: as §5

[20] = qHTS RealTime-Glo MT Cell Viability Assay in HepG2 cells - 40 hour (AID 1224870); note: nearly all actives have a fitted effect of over 50% in size
Method in brief: as §4
% is set by controls: 0 for no effect and ±100 for the full control effect.

Thyrotropin receptor (Homo sapiens), sequence (P16473 whole entry, looked up): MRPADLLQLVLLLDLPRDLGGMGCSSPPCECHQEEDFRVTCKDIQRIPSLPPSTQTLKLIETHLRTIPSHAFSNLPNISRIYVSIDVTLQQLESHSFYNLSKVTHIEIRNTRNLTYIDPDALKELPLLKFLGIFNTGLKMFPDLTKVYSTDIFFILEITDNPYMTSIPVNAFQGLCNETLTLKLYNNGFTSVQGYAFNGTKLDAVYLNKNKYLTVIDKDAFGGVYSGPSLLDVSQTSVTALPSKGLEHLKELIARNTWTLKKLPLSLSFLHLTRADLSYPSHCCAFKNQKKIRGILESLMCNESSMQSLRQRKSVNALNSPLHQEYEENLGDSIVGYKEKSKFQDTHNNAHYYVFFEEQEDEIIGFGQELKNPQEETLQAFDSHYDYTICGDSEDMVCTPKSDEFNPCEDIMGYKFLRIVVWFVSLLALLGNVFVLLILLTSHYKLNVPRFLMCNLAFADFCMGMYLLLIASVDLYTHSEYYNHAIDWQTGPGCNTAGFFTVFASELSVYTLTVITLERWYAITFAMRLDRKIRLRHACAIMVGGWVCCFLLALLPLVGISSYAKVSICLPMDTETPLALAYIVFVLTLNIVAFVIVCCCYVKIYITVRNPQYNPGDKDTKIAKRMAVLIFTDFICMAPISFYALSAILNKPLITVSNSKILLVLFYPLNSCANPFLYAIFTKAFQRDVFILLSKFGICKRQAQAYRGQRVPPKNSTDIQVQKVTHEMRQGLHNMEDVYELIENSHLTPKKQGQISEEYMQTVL

O=[N+]([O-])c1nccn1CO[C@@H](CO)[C@H](O)CO
inactive: Potency [1] | Potency [2] | Potency [3] | outcome [4] | Potency [5] | Potency [6] | activity change, positive = activation [7] 7.4% [at 42.5 µM] | Potency [8] | Potency [9] | Potency [10] | Potency [11] | Potency [12] | outcome [13] | max response [14] -3.33% | Potency [15] | Potency [16] | Potency [17] | Potency [18]

O=c1[nH]cnc2c1ncn2[C@@H]1O[C@H](CO)[C@@H](O)[C@H]1O
inactive: Potency [1] | Potency [2] | Potency [3] | outcome [4] | Potency [5] | Potency [6] | activity change, positive = activation [7] 2.74% [at 42.5 µM] | Potency [8] | Potency [9] | Potency [10] | Potency [11] | Potency [12] | outcome [13] | max response [14] 1.22% | Potency [15] | Potency [16] | Potency [17] | Potency [19] | Potency [18]

O=C1C=CC(=O)O1
inactive: Potency [1] | Potency [2] | Potency [3] | outcome [4] | Potency [5] | Potency [6] | activity change, positive = activation [7] 7.02% | Potency [8] | Potency [9] | Potency [10] | Potency [20] | Potency [11] | Potency [12] | outcome [13] | max response [14] 12.6% | Potency [15] | Potency [16] | Potency [17] | Potency [19] | Potency [18]

O=C(O)[C@@H](O)[C@H](O)[C@H](O)[C@@H](O)C(=O)O
inactive: Potency [1] | Potency [2] | Potency [3] | outcome [4] | Potency [5] | Potency [6] | activity change, positive = activation [7] 4.4% [at 42.5 µM] | Potency [8] | Potency [9] | Potency [10] | Potency [20] | Potency [11] | Potency [12] | outcome [13] | max response [14] 0.215% | Potency [15] | Potency [16] | Potency [17] | Potency [19] | Potency [18]

O=C(C(Cl)Cl)N1CCOC12CCCCC2
inactive: Potency [1] | Potency [2] | Potency [3] | outcome [4] | Potency [5] | Potency [6] | activity change, positive = activation [7] -5.71% | Potency [8] | Potency [9] | Potency [10] | Potency [20] | Potency [11] | Potency [12] | outcome [13] | max response [14] 12.9% | Potency [15] | Potency [16] | Potency [17] | Potency [19] | Potency [18]

CC[C@H]1CC[C@H](NCc2cc3c(cc2OC)[C@H]2C[C@H]2C(=O)N3C)[C@H](c2ccccc2)N1
active: Potency [6] 27.3 µM | Potency [9] 19.5 µM | Potency [14] 21.9 µM
inactive: Potency [1] | Potency [2] | Potency [3] | outcome [4] | Potency [5] | activity change, positive = activation [7] -40.9% | Potency [8] | Potency [10] | Potency [20] | Potency [11] | outcome [13] | Potency [15] | Potency [16] | Potency [17]

CCc1nnc(NS(=O)(=O)c2ccc(N)cc2)s1
inactive: Potency [1] | Potency [2] | Potency [3] | outcome [4] | Potency [5] | Potency [6] | activity change, positive = activation [7] 2.74% [at 42.5 µM] | Potency [8] | Potency [9] | Potency [10] | Potency [20] | Potency [11] | Potency [12] | outcome [13] | max response [14] 6.63% | Potency [15] | Potency [16] | Potency [17] | Potency [18]
